A selection: hits, their analogues and other compounds. The true share with any hit is near 1.1%.
HTR5A inv ctr: HTR5A inverse agonists in luminescence cell assay, primary screen, counter-screen for OPRM1-OPRD1 heterodimer inverse agonist project, full-deck HTS; actives 0.083% (n = 340,000); 5-hydroxytryptamine receptor 5A (Homo sapiens), P47898; inhibition, % at 9.3 µM; HTR5A cell line, inverse agonism; AID 504634, 2011; in the data active = inhibition mostly above about 23%, no sharp cut-off; inactive = mostly below about 18%;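 note: 0% = cells with DMSO and 100% = no-cell wells with DMSO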
Target sequence (P47898 whole entry, looked up): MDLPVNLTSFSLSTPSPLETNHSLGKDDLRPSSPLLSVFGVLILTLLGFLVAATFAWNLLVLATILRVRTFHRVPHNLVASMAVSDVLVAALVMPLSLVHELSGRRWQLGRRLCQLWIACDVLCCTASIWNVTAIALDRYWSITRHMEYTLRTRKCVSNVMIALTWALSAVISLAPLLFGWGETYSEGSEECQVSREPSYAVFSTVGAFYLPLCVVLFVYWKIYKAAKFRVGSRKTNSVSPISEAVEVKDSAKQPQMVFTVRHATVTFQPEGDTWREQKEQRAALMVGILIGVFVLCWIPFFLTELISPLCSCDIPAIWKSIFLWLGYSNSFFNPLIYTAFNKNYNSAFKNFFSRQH
MOR-DOR inv ag: inverse agonists of MOR-DOR heterodimerization, primary screen, cell-based, luminescence. inhibition, % at 9.3 µM. AID 504357, 2011. actives 0.21% (n = 340,000). cell-based MOR-DOR heterodimer luminescence, inverse agonism; in the data active = inhibition above about 22%, passing the limit was not always enough;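 note: 0% = cells with DMSO and 100% = wells without cells with DMSO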
HTR5A ag: HTR5A agonists in luminescence cell assay, primary screen, counter-screen for OPRM1-OPRD1 heterodimer agonist project, full-deck HTS. actives 0.61% (n = 340,000). activation, % at 9.3 µM. cell-based. AID 504692, 2011. 5-hydroxytryptamine receptor 5A (Homo sapiens), P47898; in the data active = activation mostly above about 9.5%, no sharp cut-off; inactive = mostly below about 7.6%;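 note: 0% = cells with vehicle only and 100% = reference agonist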
OPRM1-OPRD1 ag: agonists of OPRM1-OPRD1 heterodimerization, primary screen, cell-based, luminescence. Mu-type opioid receptor (Homo sapiens) + Delta-type opioid receptor (Homo sapiens), …. cells. activation, % at 9.3 µM. actives 0.3% (n = 340,000). AID 504326, 2011;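 note: 0% = vehicle-treated cells and 100% = reference agonist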
OPRM1-D1 ag cf: agonists of MOR-DOR heterodimerization, confirmation, cell-based, luminescence | shares compounds with OPRM1-OPRD1 ag | activation, % at 9.3 µM | cells, luminescence complementation | AID 504904, 2011 | actives 45% (n = 830);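 note: 0% = vehicle-treated cells and 100% = reference agonist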
HTR5A ag counter: HTR5A agonists in cells, counter-screen for OPRM1-OPRD1 heterodimer agonist project, cell-based, luminescence. shares compounds with OPRM1-OPRD1 ag. HTR5A agonist counterscreen. activation, % at 9.3 µM. actives 8% (n = 830); in the data active = activation above about 17%;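 note: 0% = vehicle-treated cells and 100% = reference agonist response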
An asterisk follows results filed as active; i = inactive; . = no result given. Cut-off read from the data, not from the text of the source, unless noted: active = activation above about 18%; inactive = the rest.

SMILES	HTR5A inv ctr	MOR-DOR inv ag	HTR5A ag	OPRM1-OPRD1 ag	OPRM1-D1 ag cf	HTR5A ag counter
CCN(Cc1ccccc1)C(=O)c1cccc(S(=O)(=O)N2CCN(c3ccccc3)CC2)c1	10	1	-3	0	.	.
Clc1ccc(C(c2nnnn2C2CCCC2)N2CCN(Cc3ccncc3)CC2)cc1 (stereo not drawn)	-9	4	1	-1	.	.
Cc1onc(-c2ccc(Cl)cc2)c1-c1ccnc(SCC(=O)Nc2ccc(C(C)C)cc2)n1	-6	-294	2	56*	0	-3
Cc1ccccc1NC(=O)C(=O)c1cn(C)c2ccccc12	-8	-116	3	24*	1	-1
CCOc1cc(N2CCOCC2)c(OCC)cc1NC(=O)CN1C(=O)NC(Cc2ccccc2)C1=O (stereo not drawn)	-8	2	2	0	.	.
Cc1ccc(Cn2ccc(=O)c(OCc3c(Cl)cccc3Cl)c2C)cc1	-15	-169	2	28*	0	24*
C/C(=N\NC(=O)c1cccc(S(=O)(=O)N2CCOCC2)c1)c1ccc(O)cc1	-19	i	8	219*	-1	2
CC(C)C1CC(CCNCc2ccc(N(C)C)cc2)(c2ccccc2)CCO1 (stereo not drawn)	-20	-113	7	21*	25*	-1
Nc1nc(SCC(=O)Nc2ccccc2)nc2nc3c(cc12)CCCC3	-52	-194	9	35*	7	5
Cc1cccc(NC(=O)COC(=O)COc2ccc3c(c2)CCC3)c1	3	-11	1	3	.	.
O=S(=O)(Nc1ccc(-n2cccc2)cc1)c1ccc(Cl)c(Cl)c1	-18	-14	4	3	.	.
CCOc1ccc2[nH]c3c(N4CCN(c5ccccn5)CC4)ncnc3c2c1	-11	-200	0	35*	19*	8
Cc1ccc2nc(-c3ccccc3)cc(C(=O)NCC(c3ccco3)N(C)C)c2c1 (stereo not drawn)	13	-228	-5	36*	1	-3
CCOC(=O)C1(CC2CCCCO2)CCN(Cc2nccn2-c2cccc(C)c2)CC1 (stereo not drawn)	6	-64	4	13	.	.
O=C(CCS(=O)(=O)c1ccc(F)cc1)Nc1nnc(-c2ccco2)o1	-1	-2	0	0	.	.
COc1ccc(C(CNC(=O)CCOc2ccccc2)N(C)C)cc1 (stereo not drawn)	7	-160	-4	32*	361*	3
Oc1ccc(Oc2ccc3c(C(F)(F)F)cc(C(F)(F)F)nc3n2)cc1	-32	-103	15	20*	82*	-1
Cc1ccc(NC(=O)Cn2c(O)c(N=NC(N)=O)c3ccccc32)cc1	-4	15	1	-3	.	.
CC(=O)C1=C(O)C(=O)N(CCc2ccccc2)C1c1ccccc1[N+](=O)[O-] (stereo not drawn)	-6	2	2	0	.	.
CCOc1ccccc1Nc1nc2ccccc2n2cnnc12	1	21	0	-4	.	.
CCc1ccc2nc(N(CCCN(C)C)C(=O)c3ccc(S(=O)(=O)N4CCc5ccccc5C4)cc3)sc2c1	-17	-168	5	29*	36*	5
CN1CCN(c2ccc(NC(=O)c3ccc(-c4ccc(Br)cc4)o3)cc2)CC1	-47	i	17*	345*	36*	4
CC(NCCC1(Cc2ccccc2Cl)CCOC(C)(C)C1)c1cccs1 (stereo not drawn)	-13	-227	-2	45*	6	2
CC(=O)c1ccc(N(C(=O)c2ccco2)C(C(=O)NC2CCCC2)c2ccc(N3CCOCC3)cc2)cc1 (stereo not drawn)	18	12	-6	-2	.	.
OC(CNCCC(c1ccccc1)c1ccccc1)COc1ccccc1 (stereo not drawn)	-48	-105	0	22*	38*	6
SMILES	HTR5A inv ctr	MOR-DOR inv ag	HTR5A ag	OPRM1-OPRD1 ag	OPRM1-D1 ag cf	HTR5A ag counter
Cc1ccc(C(=O)NC(C)CCc2ccccc2)cc1S(=O)(=O)N1CCOCC1 (stereo not drawn)	-10	-10	4	2	.	.
CCCn1ncc(CN2CCC(Cc3cccc(F)c3)(C(=O)OCC)CC2)c1C	-2	-14	1	3	.	.
COc1cc(NC(=O)c2cccc(C)c2)ccc1NC(=O)c1cc2ccccc2o1	-4	-167	1	30*	49*	6
NCc1cc2c3c(c1)CCCN3CCC2	-15	12	4	-2	.	.
CCOC(=O)C1(CCOc2ccccc2)CCN(Cc2ccc(OC)c(O)c2)CC1	2	-368	-1	77*	75*	3
CCN(CC)CCN1C(=O)C2C(C(=O)Nc3ccc(C(C)C)cc3)C3C=CC2(O3)C1C(=O)NC1CCCCC1 (stereo not drawn)	-10	-302	4	37*	-1	-6
CN(C)C(CNC(=O)c1cccc(S(=O)(=O)Nc2ccc(SC(F)F)cc2)c1)c1ccccc1 (stereo not drawn)	1	-150	-2	38*	5	1
O=C(Nc1ccccc1)c1ccc2ccccc2n1	17	-23	-3	5	.	.
COc1ccc(C2Nc3ccccc3C(=O)N2Cc2ccccc2)cc1CSc1ccccn1 (stereo not drawn)	-2	-188	0	35*	1	4
O=C(C1=C[C@H](c2ccccc2)C[C@H](OCCCCO)O1)N1CCN(Cc2ccc3c(c2)OCO3)CC1	13	9	-5	-2	.	.
CCOC(=O)C1(CC2CCCCO2)CCN(Cc2nccn2-c2ccc(OC)cc2)CC1 (stereo not drawn)	-4	18	2	-4	.	.
Cc1nnc(-c2ccc(N3CCCCCC3)c([N+](=O)[O-])c2)o1	-13	17	-3	-3	.	.
CCN(CC)CCn1c2ccccc2c(=O)c2c(O)ccc(O)c21	-2	-100	1	19*	9	0
COc1ccc(C2CC(c3ccc(OC)cc3)n3nc(NC(=O)c4cccs4)nc3N2)cc1 (stereo not drawn)	-18	-134	1	26*	48*	2
COc1cc(C(=O)NNC(=O)c2cc(-c3ccccc3)n[nH]2)cc(OC)c1C	7	5	-2	-1	.	.
Cn1cc(C(=O)C(=O)NCCc2ccccc2)c2ccccc21	9	9	-2	-2	.	.
CC1CCN(C(=O)CSc2nnc(CNc3ccc(F)cc3)n2Cc2ccco2)CC1	17	1	1	0	.	.
CCCCN(C)CCN1C(=O)C2C(C(=O)Nc3ccc(C)cc3)C3C=CC2(O3)C1C(=O)NC1CCCCC1 (stereo not drawn)	0	-18	0	2	.	.
COc1ccc(C(C)NCCC(c2ccc(OC(C)C)cc2)c2ccccc2OC)cc1 (stereo not drawn)	-5	-135	1	23*	37*	7
CCN(CC)Cc1cc(Nc2c3ccccc3nc3c4ccccc4n(C)c23)cc(CN(CC)CC)c1O	-7	i	2	144*	149*	-3
Cc1nc(C)c(-c2ccc(SCc3ccc([N+](=O)[O-])cc3)nn2)s1	11	7	-6	-1	.	.
